Some test systems named below: SR leukemia; RPMI-8226 leukemia; OVCAR-8 ovarian; OVCAR-5 ovarian; OVCAR-4 ovarian; IGROV1 ovarian; OVCAR-3 ovarian; HS 578T breast; NCI/ADR-RES ovarian; SK-OV-3 ovarian.
Holding throughout (experiment): NCI-60 one-dose screen, 48 h (100 = growth as untreated, 0 = no growth, -100 = all killed)
Holding throughout (conditions): 10 µM unless noted

The structures appear in SMILES notation. This is part of a sample that, as a whole, favours compounds with a hit. Of some 83,000 tested, about 20% had one in any assay.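 How to read the values: 0–100, growth inhibition (40 = 60% inhibited); 0, no net growth; -100 to 0, cell death (-40 = 40% of starting cells died; -100 = all dead).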 Unmarked numbers belong to inactive results. Calls of active or inactive are those of the source. How the source made its calls: active means growth percent below 10; inactive means the rest.

With `NC(=O)c1ccc[n+](CC(=O)N2CCN(c3cc4c(cc3F)c(=O)c(C(=O)O)cn4C3CC3)CC2)c1`, the growth with SR leukemia is 32.2%; with RPMI-8226 leukemia it was 74.3%; with OVCAR-8 ovarian, 92.8%; in the experiment on OVCAR-5 ovarian it was 114%; in the experiment on OVCAR-4 ovarian, 74.8%; in the experiment with IGROV1 ovarian, 99.4%. Besides, the growth in the experiment on OVCAR-3 ovarian was 69.4%; in the experiment with HS 578T breast, 91.1%; in the experiment on NCI/ADR-RES ovarian, 99.8%.
For the compound `Cc1cn(-c2cc(C(=O)Nc3cccc(C#Cc4cccc5[nH]nc(N)c45)c3)cc(C(F)(F)F)c2)cn1`, the growth in the experiment on SR leukemia was 49.9%; in the experiment with RPMI-8226 leukemia it was 20.1%; with OVCAR-8 ovarian, 48.8%; with OVCAR-5 ovarian it was 44.2%; in the experiment with OVCAR-4 ovarian, 38%; in the experiment with SK-OV-3 ovarian, 72.6%. The growth was 77.7% with OVCAR-3 ovarian, 39.4% in the experiment with HS 578T breast and 98.6% in the experiment on NCI/ADR-RES ovarian.
`O=C1c2cccnc2C(=O)c2nc3cc(N4CCN(C5CC5)CC4)ccc3nc21`: the growth with SR leukemia was -10% (active); with RPMI-8226 leukemia it was 25.3%; in the experiment on OVCAR-8 ovarian, -15.2% (active); in the experiment on OVCAR-5 ovarian it was -82.3% (active); in the experiment on OVCAR-4 ovarian it was -87.8% (active); with SK-OV-3 ovarian, -78.6% (active). The growth was -1.56% (active) with OVCAR-3 ovarian, -36.5% (active) with HS 578T breast and 20.1% with NCI/ADR-RES ovarian.
Take `COc1ccc(C(=O)c2cc(C)c(OC)c(C)c2)c(OC)c1N(C(=O)C(Cl)Cl)C(=O)C(Cl)Cl`: the growth in the experiment on SR leukemia is 20.7%; in the experiment on RPMI-8226 leukemia, 19.9%; in the experiment on OVCAR-8 ovarian it was 16%; with OVCAR-5 ovarian, 33.1%; in the experiment on OVCAR-4 ovarian it was 62.1%; with SK-OV-3 ovarian it was 1.2% (active). Besides, the growth in the experiment on OVCAR-3 ovarian is -13.4% (active); in the experiment on HS 578T breast, 22.1%; with NCI/ADR-RES ovarian it was -1.2% (active).
As to `COc1ccc(C(O)c2cc3c(N)c(C(=O)Nc4ccc(Cl)cc4)sc3nc2C)cc1` (stereo not drawn), the growth was -9.53% (active) with SR leukemia; 5.22% (active) in the experiment on RPMI-8226 leukemia; 30.6% in the experiment on OVCAR-8 ovarian; 46.8% in the experiment on OVCAR-5 ovarian; 38.4% with OVCAR-4 ovarian; 32.1% with SK-OV-3 ovarian. In addition, the growth was -35.7% (active) in the experiment with OVCAR-3 ovarian, 7.82% (active) in the experiment with HS 578T breast and 16% with NCI/ADR-RES ovarian.
On to `O=C(Nc1nc(-c2ccccc2Cl)cs1)c1cc(-c2ccccc2)nc2ccc(Cl)cc12`, for which the growth is 21.9% in the experiment on SR leukemia; 21.4% in the experiment with RPMI-8226 leukemia; 19.2% in the experiment on OVCAR-8 ovarian; 93.2% with OVCAR-5 ovarian; 76% with OVCAR-4 ovarian; 95.5% in the experiment on SK-OV-3 ovarian. In addition, the growth was 28.1% with OVCAR-3 ovarian, 76.4% with HS 578T breast and 16.5% in the experiment on NCI/ADR-RES ovarian.
For the compound `O=C(CNCCO)Nc1ccc2ncnc(Nc3ccc(OCc4cccc(F)c4)c(Cl)c3)c2c1`, the growth with SR leukemia was 12.9%; with RPMI-8226 leukemia it was 88.2%; in the experiment on OVCAR-8 ovarian, 80.4%; in the experiment with OVCAR-5 ovarian it was 85.5%; in the experiment with OVCAR-4 ovarian, 93.8%; in the experiment with IGROV1 ovarian, 33.6%. The growth with OVCAR-3 ovarian is 72.7%; with HS 578T breast, 103%; in the experiment on NCI/ADR-RES ovarian, 90.1%.
For the compound `C[C@]12C[C@H]1CC[C@]1(C)[C@@H]2CC[C@@]23C[C@H](CC[C@H]21)[C@@](O)(CO)C3`, the growth in the experiment with SR leukemia was 63.3%; with RPMI-8226 leukemia it was 95%; in the experiment on OVCAR-8 ovarian, 102%; with OVCAR-5 ovarian, 92.9%; in the experiment on OVCAR-4 ovarian, 110%; in the experiment on SK-OV-3 ovarian it was 113%. Further, the results for the growth in the experiment on OVCAR-3 ovarian, in the experiment on HS 578T breast and in the experiment on NCI/ADR-RES ovarian were 111%, 99.6% and 97.7%, respectively.
As to `COc1cc2nc(-c3ccc(-c4nn[nH]n4)cc3)[nH]c(=O)c2cc1OC`, the growth with SR leukemia was 97.8%; in the experiment with RPMI-8226 leukemia, 81.8%; in the experiment with OVCAR-8 ovarian it was 105%; in the experiment with OVCAR-5 ovarian, 99.4%; in the experiment on OVCAR-4 ovarian, 115%; in the experiment on IGROV1 ovarian, 108%. In addition, the figures for the growth in the experiment with OVCAR-3 ovarian and in the experiment with HS 578T breast were 112% and 110%, respectively.
Take `COc1ccc(C2CC(c3cccc(Nc4ccncc4)c3)=NN2c2cc(Cl)cc(Cl)c2)cc1` (stereo not drawn): the growth with SR leukemia was 2.77% (active); in the experiment on RPMI-8226 leukemia it was 14.9%; in the experiment with OVCAR-8 ovarian, -31.8% (active); in the experiment with OVCAR-5 ovarian, 82.5%; with OVCAR-4 ovarian it was 28.2%; with IGROV1 ovarian, 17.3%. For the same compound, the growth in the experiment with OVCAR-3 ovarian was 49%; in the experiment on HS 578T breast it was 56.7%.
Turning to `Cc1c2c(cc[n+]1Cc1ccccc1)c1ccc(OCc3ccccc3)cc1n2Cc1ccccc1`, the growth in the experiment with SR leukemia is -52.5% (active); in the experiment with RPMI-8226 leukemia, -21.6% (active); with OVCAR-8 ovarian it was -70.9% (active); in the experiment on OVCAR-5 ovarian, 13.5%; in the experiment with OVCAR-4 ovarian, -3.79% (active); with SK-OV-3 ovarian, 7.67% (active). The values for the growth with OVCAR-3 ovarian, in the experiment on HS 578T breast and in the experiment with NCI/ADR-RES ovarian were -97.1% (active), -35.9% (active) and 65%, respectively.
In the case of `C=C1C(=O)O[C@H]2[C@H]1CC/C(COC(=O)CCCc1c[nH]c3ccccc13)=C\CC[C@@]1(C)O[C@@H]21`, the growth with SR leukemia is 1.59% (active); in the experiment on RPMI-8226 leukemia, -17.6% (active); with OVCAR-8 ovarian it was 66.3%; with OVCAR-5 ovarian, 94.7%; in the experiment with OVCAR-4 ovarian, 65.8%; in the experiment on IGROV1 ovarian, 45.8%. Moreover, the growth in the experiment on OVCAR-3 ovarian was 28.3%; in the experiment with HS 578T breast, 74%.
In the case of `CCN(CC)S(=O)(=O)c1cccc([N+](=O)[O-])c1`, the growth was 103% with SR leukemia; 93.2% in the experiment with RPMI-8226 leukemia; 85.7% in the experiment on OVCAR-8 ovarian; 109% with OVCAR-5 ovarian; 95.4% in the experiment on OVCAR-4 ovarian; 86.9% with SK-OV-3 ovarian. For the same compound, the growth in the experiment on OVCAR-3 ovarian was 108%; in the experiment with HS 578T breast, 97.9%; in the experiment on NCI/ADR-RES ovarian it was 103%.
On to `FC(F)(F)c1cccc(Oc2ccc(Nc3ncnc4ccc(OCCCN5CCOCC5)cc34)cc2Cl)c1`, for which the growth in the experiment with SR leukemia is 10.4%; in the experiment with RPMI-8226 leukemia, 32%; in the experiment on OVCAR-8 ovarian, 56.1%; with OVCAR-5 ovarian it was 59.7%; in the experiment on OVCAR-4 ovarian, 43.7%; in the experiment on SK-OV-3 ovarian, 22.1%. Further, the results for the growth in the experiment with OVCAR-3 ovarian, in the experiment with HS 578T breast and in the experiment with NCI/ADR-RES ovarian were 51.6%, 72.4% and 49.9%, respectively.

Source of the values: PubChem BioAssay (NCI).
